Test results as given in PubChem BioAssay (EPA / NIEHS).
Calls of active or inactive are those of the source. How the source made its calls: active means hit-call score of the fitted dose curve at least 0.9, where 1 is the maximum; inactive means score below 0.9.

Assay: CCTE_Shafer_MEA_acute_per_network_burst_spike_number_mean: CCTE's Neural Acute Assay for Average Number of Spikes in a Network Burst, Shafer Lab (AID 2284019);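 on AC50: curve fitted for loss of signal so actives reduce spikes per network burst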
Procedure, shortened: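 Acute exposure of rat primary cortical networks (DIV 13/15) on MEAs; adaptive spike detection at 8x rms noise, 37 C. Percent change in spikes per network burst after 40 min with compound (0.03-40 uM), negative direction vs DMSO.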

For CC[C@H](C)C(=O)O[C@H]1C[C@H](O)C=C2C=C[C@H](C)[C@H](CC[C@@H](O)C[C@@H](O)CC(=O)O)[C@H]21, which outcome is on record?
Its outcome is “inactive”.

With CCCCCCCC1CCC(=O)O1 (centres undefined) as the molecule, how does the outcome read?
The outcome was “inactive”.

With OCc1ccccc1 as the molecule, how does the outcome read?
Its outcome is “inactive”.

Which outcome does the source give for CC(C)C(=O)Nc1ccc([N+](=O)[O-])c(C(F)(F)F)c1 here?
Its outcome is “inactive”.

For CCCc1ccccc1, which outcome is on record?
Its outcome is “inactive”.

For CCCCC(CC)C(=O)OCCOCCOCCOC(=O)C(CC)CCCC (centres undefined), which outcome is on record?
Its outcome is “inactive”.

For CCc1ccc(O)c(C(C)(C)C)c1, which AC50 is on record?
Its AC50 is 35.3 µM (active).

Which AC50 does the source give for c1ccc(C(O[C@@H]2CCCN(CCc3ccc4c(c3)OCO4)C2)c2ccccc2)cc1 here?
The AC50 was 4.49 µM (active).

Which outcome does the source give for COc1cc2c(c(OC)c1OC)-c1ccc(OC)c(=O)cc1[C@@H](NC(C)=O)CC2 here?
Its outcome is “inactive”.

With OC(CCl)CCl as the molecule, how does the outcome read?
Its outcome is “inactive”.

For C=CCc1cc(S(=O)(=O)c2ccc(O)c(CC=C)c2)ccc1O, which outcome is on record?
Its outcome is “inactive”.

With O=S(=O)(O)c1ccc(N=Nc2c(O)ccc3cc(S(=O)(=O)O)ccc23)cc1 as the molecule, how does the outcome read?
The outcome was “inactive”.

For Cn1c(=O)c2[nH]cnc2n(C)c1=O, which outcome is on record?
The outcome was “inactive”.

With COc1cc(C(C)C)c2c(c1)S(=O)(=O)N(COc1cc(=O)n3cccc(OCCN4CCCCC4)c3n1)C2=O as the molecule, how does the outcome read?
Its outcome is “inactive”.

Which AC50 does the source give for COCc1nnc(-c2ccc[n+]([O-])c2)n1-c1c(Cl)c(Cl)cc2[nH]c(=O)c(=O)[nH]c12 here?
Its AC50 is 4.76 µM (active).

For CCCCCCCC/C=C\CCCCCCCC(=O)OC[C@@H](O)[C@H]1OC[C@H](O)[C@H]1O, which outcome is on record?
Its outcome is “inactive”.

With c1ccc2cc3ccccc3cc2c1 as the molecule, how does the outcome read?
The outcome was “inactive”.

For Cc1ncc([C@@H](CCCCCCc2ccc3c(n2)NCCC3)CC(=O)O)cn1, which outcome is on record?
Its outcome is “inactive”.

Assay: CCTE_Shafer_MEA_acute_per_network_burst_spike_number_std: CCTE's Neural Acute Assay for Standard Deviation of Number of Spikes in a Network Burst, Shafer Lab (AID 2284020);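 further: fitted for decrease in spike-number SD versus DMSO so actives lower it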
Procedure, shortened: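 Acute MEA exposure, rat cortical neurons, 0.03-40 uM. Per-well % change versus own baseline; DMSO as negative control.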

Which outcome does the source give for CC[C@H](C)C(=O)O[C@H]1C[C@H](O)C=C2C=C[C@H](C)[C@H](CC[C@@H](O)C[C@@H](O)CC(=O)O)[C@H]21 here?
The outcome was “inactive”.

With CCCCCCCC1CCC(=O)O1 (centres undefined) as the molecule, how does the outcome read?
Its outcome is “inactive”.

For OCc1ccccc1, which outcome is on record?
The outcome was “inactive”.

For CC(C)C(=O)Nc1ccc([N+](=O)[O-])c(C(F)(F)F)c1, which AC50 is on record?
Its AC50 is 5.47 µM (active).

Which outcome does the source give for CCCc1ccccc1 here?
Its outcome is “inactive”.

Which outcome does the source give for CCCCC(CC)C(=O)OCCOCCOCCOC(=O)C(CC)CCCC (centres undefined) here?
Its outcome is “inactive”.

Which outcome does the source give for CCc1ccc(O)c(C(C)(C)C)c1 here?
The outcome was “inactive”.

For c1ccc(C(O[C@@H]2CCCN(CCc3ccc4c(c3)OCO4)C2)c2ccccc2)cc1, which outcome is on record?
The outcome was “inactive”.

For COc1cc2c(c(OC)c1OC)-c1ccc(OC)c(=O)cc1[C@@H](NC(C)=O)CC2, which outcome is on record?
Its outcome is “inactive”.

For OC(CCl)CCl, which outcome is on record?
Its outcome is “inactive”.

Which outcome does the source give for C=CCc1cc(S(=O)(=O)c2ccc(O)c(CC=C)c2)ccc1O here?
Its outcome is “inactive”.

With O=S(=O)(O)c1ccc(N=Nc2c(O)ccc3cc(S(=O)(=O)O)ccc23)cc1 as the molecule, how does the outcome read?
The outcome was “inactive”.

For Cn1c(=O)c2[nH]cnc2n(C)c1=O, which outcome is on record?
The outcome was “inactive”.

For COc1cc(C(C)C)c2c(c1)S(=O)(=O)N(COc1cc(=O)n3cccc(OCCN4CCCCC4)c3n1)C2=O, which AC50 is on record?
Its AC50 is 1.03 µM (active).

Which AC50 does the source give for COCc1nnc(-c2ccc[n+]([O-])c2)n1-c1c(Cl)c(Cl)cc2[nH]c(=O)c(=O)[nH]c12 here?
The AC50 was 10.9 µM (active).

For CCCCCCCC/C=C\CCCCCCCC(=O)OC[C@@H](O)[C@H]1OC[C@H](O)[C@H]1O, which outcome is on record?
The outcome was “inactive”.

For c1ccc2cc3ccccc3cc2c1, which outcome is on record?
Its outcome is “inactive”.

With Cc1ncc([C@@H](CCCCCCc2ccc3c(n2)NCCC3)CC(=O)O)cn1 as the molecule, how does the outcome read?
Its outcome is “inactive”.

Assay: CCTE_Shafer_MEA_acute_per_network_burst_electrodes_number_mean: CCTE's Neural Acute Assay for Mean Number of Electrodes in a Network Burst, Shafer Lab (AID 2284021);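 further: curves fitted for decreases only so hits reduce electrodes per burst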
Procedure, shortened: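 Percent change from baseline was computed as mean electrode count per network burst, comparing 40 min recordings before and during compound (0.03-40 uM) exposure. Cultures were rat cortical neurons at DIV 13 or 15, recorded on MEAs at 37 C with an adaptive 8x rms threshold.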

For CC[C@H](C)C(=O)O[C@H]1C[C@H](O)C=C2C=C[C@H](C)[C@H](CC[C@@H](O)C[C@@H](O)CC(=O)O)[C@H]21, which outcome is on record?
The outcome was “inactive”.

For CCCCCCCC1CCC(=O)O1 (centres undefined), which outcome is on record?
The outcome was “inactive”.

For OCc1ccccc1, which outcome is on record?
Its outcome is “inactive”.

For CC(C)C(=O)Nc1ccc([N+](=O)[O-])c(C(F)(F)F)c1, which outcome is on record?
Its outcome is “inactive”.

For CCCc1ccccc1, which outcome is on record?
Its outcome is “inactive”.

With CCCCC(CC)C(=O)OCCOCCOCCOC(=O)C(CC)CCCC (centres undefined) as the molecule, how does the outcome read?
The outcome was “inactive”.

For CCc1ccc(O)c(C(C)(C)C)c1, which AC50 is on record?
Its AC50 is 35 µM (active).

With c1ccc(C(O[C@@H]2CCCN(CCc3ccc4c(c3)OCO4)C2)c2ccccc2)cc1 as the molecule, how does the outcome read?
The outcome was “inactive”.

With COc1cc2c(c(OC)c1OC)-c1ccc(OC)c(=O)cc1[C@@H](NC(C)=O)CC2 as the molecule, how does the AC50 read?
The AC50 was 31.6 µM (active).

With OC(CCl)CCl as the molecule, how does the outcome read?
Its outcome is “inactive”.

With C=CCc1cc(S(=O)(=O)c2ccc(O)c(CC=C)c2)ccc1O as the molecule, how does the outcome read?
Its outcome is “inactive”.

Which outcome does the source give for O=S(=O)(O)c1ccc(N=Nc2c(O)ccc3cc(S(=O)(=O)O)ccc23)cc1 here?
The outcome was “inactive”.

For Cn1c(=O)c2[nH]cnc2n(C)c1=O, which outcome is on record?
Its outcome is “inactive”.

With COc1cc(C(C)C)c2c(c1)S(=O)(=O)N(COc1cc(=O)n3cccc(OCCN4CCCCC4)c3n1)C2=O as the molecule, how does the outcome read?
Its outcome is “inactive”.

With COCc1nnc(-c2ccc[n+]([O-])c2)n1-c1c(Cl)c(Cl)cc2[nH]c(=O)c(=O)[nH]c12 as the molecule, how does the outcome read?
Its outcome is “inactive”.

Which outcome does the source give for CCCCCCCC/C=C\CCCCCCCC(=O)OC[C@@H](O)[C@H]1OC[C@H](O)[C@H]1O here?
Its outcome is “inactive”.

With c1ccc2cc3ccccc3cc2c1 as the molecule, how does the outcome read?
The outcome was “inactive”.

Which outcome does the source give for Cc1ncc([C@@H](CCCCCCc2ccc3c(n2)NCCC3)CC(=O)O)cn1 here?
The outcome was “inactive”.
